Sampled rows, rich in hits. Any-hit rate of the full collection: about 1.2%.
RGS4-Gao reg: modulators of RGS4 binding to Galphao, primary screen, biochemical, multiplexed bead flow cytometry | Guanine nucleotide-binding protein G(o) subunit alpha (Homo sapiens), P09471 | actives lie on both sides | binding response (% of control), % at 10 µM | hit rate 0.33% among 220,000 | AID 1415, 2008; in the data active = binding response below about 49% or above about 150%; inactive = in between;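 note: fluorescent Galphao activated with aluminum fluoride binding bead-coupled RGS4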
Target sequence (P09471 whole entry, looked up): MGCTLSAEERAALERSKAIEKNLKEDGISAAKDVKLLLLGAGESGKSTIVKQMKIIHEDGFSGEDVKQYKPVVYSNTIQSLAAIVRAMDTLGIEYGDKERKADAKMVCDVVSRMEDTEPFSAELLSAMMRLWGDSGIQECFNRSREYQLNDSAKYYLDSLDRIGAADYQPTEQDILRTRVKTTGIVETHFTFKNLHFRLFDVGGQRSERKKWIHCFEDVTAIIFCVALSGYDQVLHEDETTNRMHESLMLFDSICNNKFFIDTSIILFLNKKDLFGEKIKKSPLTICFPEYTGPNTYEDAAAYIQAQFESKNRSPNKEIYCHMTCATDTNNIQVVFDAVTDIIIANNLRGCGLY
RGS8-Gao: RGS8-Galphao binding modulators, primary screen, biochemical, multiplexed bead flow cytometry; actives lie on both sides; response (percent of control binding), % at 10 µM; hit rate 0.34% among 220,000; AID 1423, 2008; in the data active = response below about 60% or above about 140%; inactive = in between;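 note: Galphao activated as the GDP aluminium fluoride complex binding bead-coupled RGS8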
Avidin bead fluor: green autofluorescence of compounds with avidin beads – biophysical, 488/530 nm, flow cytometry, artefact control, profiling panel; compound fluorescence 488/530 nm; stronger effect = higher value; fluorescence (KMESF) at 10 µM; hit rate 0.38% among 220,000; AID 1775, 2009; in the data active = fluorescence above about 47
RGS16-Gao: modulators of RGS16 binding to Galphao, primary screen, biochemical, human proteins, multiplexed bead flow cytometry; Regulator of G-protein signaling 16 (Homo sapiens) + Guanine nucleotide-binding protein …; bead-based flow cytometry RGS16-Galphao binding, fluorescence; actives lie on both sides; binding response (% of control), % at 10 µM; hit rate 0.38% among 220,000; call rule not given here;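 note: Galphao activated by GDP with aluminum fluoride before binding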
Target sequence (O15492 whole entry, looked up): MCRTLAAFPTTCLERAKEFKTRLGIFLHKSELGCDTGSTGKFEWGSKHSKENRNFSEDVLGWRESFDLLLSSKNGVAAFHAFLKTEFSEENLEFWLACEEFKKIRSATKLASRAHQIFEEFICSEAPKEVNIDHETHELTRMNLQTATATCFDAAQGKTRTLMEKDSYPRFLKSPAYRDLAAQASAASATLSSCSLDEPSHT
Target sequence (P09471 whole entry, looked up): as the sequence (P09471 whole entry, looked up) above
GSH fluor: compound fluorescence on glutathione beads, profiling panel, artefact control, biophysical, 488/530 nm, flow cytometry | GSH beads flow cytometry, compound fluorescence 488/530 nm; stronger effect = higher value | fluorescence (KMESF) at 10 µM | hit rate 0.25% among 190,000 | AID 1776, 2009; in the data active = fluorescence above about 89;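 note: glutathione beads carrying GST-tagged Bcl family fusion proteins plus one bare bead set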
RGS7-Gao: RGS7-Galphao binding modulators, primary screen, biochemical, multiplexed bead flow cytometry. hit rate 0.35% among 220,000. binding response (% of control), % at 10 µM. actives lie on both sides; in the data active = binding response below about 49% or above about 150%; inconclusive = no clear call, values can overlap the other calls; inactive = in between;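 note: fluorescent Galphao held in activated GDP-AlF4 state binding bead-coupled RGS7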
Hits are given with their value; . = inactive; ? = inconclusive; / = no result given; [ ] = remark or other dose.

SMILES	RGS4-Gao reg	RGS8-Gao	Avidin bead fluor	RGS16-Gao	GSH fluor	RGS7-Gao
Cc1ccc(-c2nc3ccccc3c(=O)n2NC(=O)COc2ccccc2)cc1	.	.	.	.	231	.
Cc1sc(NC(=S)NC(=O)c2ccco2)c(C#N)c1C	.	.	.	.	.	.
CCn1c(Cc2ccccc2)nnc1SCC(=O)Nc1ccc2c(c1)OCO2	.	.	.	.	.	.
Cc1onc(-c2ccccc2)c1C(=O)Nc1ccncc1	.	.	50	.	.	.
c1ccc(Cn2c(CSc3nnnn3-c3ccccc3)nc3ccccc32)cc1	.	.	.	.	237	.
CCOc1ccc(CC(=O)NNC(=S)NC2CCCCC2)cc1OCC	.	.	.	.	128	.
O=c1c(-c2ccccc2)c1-c1ccccc1	.	.	.	.	.	.
CCN1/C(=C\C=C(C(C)=O)C(C)=O)Sc2ccccc21	.	.	.	.	.	.
Cc1onc(-c2c(F)cccc2Cl)c1C(=O)OCC(=O)Nc1c(C)n(C)n(-c2ccccc2)c1=O	.	.	.	.	279	.
O=C(Nc1ccc2c(c1)OCO2)[C@@H]1[C@@H]2C(=O)N(C3CCCCC3)C(=O)[C@@H]2C2c3ccccc3C=CN21 (stereo partly specified)	.	.	.	.	237	.
CCCCCC(=O)N/N=C(\C)c1ccc(NC(=O)c2ccco2)cc1	.	.	.	.	.	.
COc1ccc(CNC(=O)CSCc2cccc(Cl)c2)cc1	.	.	.	.	.	.
O=C(COc1ccc2ccccc2c1)N1CCN(C(=O)c2cccnc2)CC1	.	.	85	.	.	.
COc1ccc(S(=O)(=O)N2CCC(N3CCN(c4ccccc4OC)CC3)CC2)cc1	.	.	.	.	/	?
O=C(CC1C(=O)NCCN1C(=O)Nc1ccccc1)Nc1ccc2c(c1)OCCO2 (stereo unspecified)	.	.	60	.	.	.
N#C/C(=C\c1ccc(N2CCCCC2)o1)C(N)=O	.	.	.	.	.	.
CC(C)[C@H](NC(=O)c1ccccc1)C(=O)OCC(=O)NCCC1=CCCCC1	.	.	54	.	.	.
Cc1cc(NC(=O)CSc2nc3ccsc3c(=O)n2NC(=O)c2ccccc2)no1	19	39	.	23	.	25
Cc1ccc(OCC(=O)N2CCc3ccccc32)cc1	.	.	.	.	.	.
COc1ccc(-c2nnn(CC(=O)N3CCOCC3)n2)cc1	.	.	79	.	.	.
CC1(C)CC(=O)C=C(Nc2ccccc2F)C1	.	.	.	.	267	.
Cc1cc(C(=O)NC2CCCc3ccccc32)no1 (stereo unspecified)	.	.	47	.	.	.
COc1ccc(-n2c(=O)c3ccccc3n(Cc3ccc(F)cc3)c2=O)cc1OC	.	.	104	.	.	.
O=c1[nH]c(CN2CCN(c3ccc(O)cc3)CC2)nc2scc(-c3ccc(Cl)cc3)c12	.	.	.	.	.	.
COc1ccc(C(=O)OCCN2CCOCC2)cc1	.	.	.	.	96	.
SMILES	RGS4-Gao reg	RGS8-Gao	Avidin bead fluor	RGS16-Gao	GSH fluor	RGS7-Gao
COc1cc(CCN2C(=O)N[C@@H](c3cccc(C(F)(F)F)c3)C(C(C)=O)=C2C)cc(OC)c1OC	.	.	.	.	.	.
COc1ccc(/C=C/c2cc(C(F)(F)F)on2)cc1	.	.	.	.	/	?
Cc1ccc(Nc2c(-c3ccc(N(C)C)cc3)nc3ncccn23)cc1	.	.	.	.	/	?
CCOC(=O)C1CCCN(c2c(N3CCN(C)CC3)c(=O)c2=O)C1 (stereo unspecified)	.	.	.	.	.	.
Brc1ccccc1-c1nnc(CSc2nnc3sc4ccccc4n23)o1	.	.	.	.	257	.
COc1ccc(NS(=O)(=O)c2cccc(NC(=O)c3ccc(S(=O)(=O)N4CCCCCC4)cc3)c2)cc1	.	.	.	.	.	.
C=CCOc1cccc(/C=N/NC(=O)CN(c2cc(Cl)ccc2OC)S(=O)(=O)c2ccc(C)c([N+](=O)[O-])c2)c1	.	.	.	.	196	.
CCCS(=O)(=O)NCCc1cc2ccc(C)cc2[nH]c1=O	.	.	.	.	88	.
Cn1nnnc1SCC(=O)Nc1cc(C(=O)O)cc(C(=O)O)c1	.	.	.	.	.	.
CCC(C)NCCOCCOc1ccc(Cl)c2ccccc12 (stereo unspecified)	.	.	.	.	.	?
Cc1c(C(=O)OCC(=O)N2c3ccccc3CC2C)oc2ccccc12 (stereo unspecified)	.	.	95	.	.	.
CC(C)N(Cc1ccccc1)C(=O)Cn1c(=O)cnc2ccccc21	.	.	49	.	/	?
Cc1ccc(C)c(/C(O)=C2\C(=O)C(=O)N(Cc3cccnc3)C2c2cccnc2)c1 (stereo unspecified)	.	.	49	.	.	.
CCC(=O)Nc1cc(C(=O)O)ccc1Sc1ccc(Cl)cc1	.	.	.	.	.	.
COc1ccccc1NS(=O)(=O)c1cccc(C(=O)NCc2ccco2)c1	.	.	.	.	.	.
O=C(CSc1nc2ccc(Cl)cc2[nH]1)NCCc1ccccc1	.	.	.	.	.	.
O=C(NCCCn1ccnc1)c1cc(S(=O)(=O)N2CCOCC2)c(Cl)cc1Cl	.	.	.	.	249	.
CC(=O)Nc1ccc(C(=O)OC2CCCCC2=O)cc1 (stereo unspecified)	.	.	.	.	280	.
COc1ccc(NC(=O)Cn2nnc(C(=O)Nc3ccccc3C)c2N)cc1	.	.	.	.	.	.
CC(C)N(C)NC(=S)Nc1ccccc1	.	.	.	.	332	.
CCCc1cc(-c2nc(-c3ccc(Cl)cc3)cs2)ccn1	.	.	.	.	.	.
CC1=CC(C)C2(CO)COC(c3ccccc3O)C1C2C (stereo unspecified)	.	.	.	.	.	.
O=C(NC(=S)NNS(=O)(=O)c1ccc(Cl)cc1)c1cccnc1	.	.	.	.	.	.
O=C(COC(=O)c1ccc2c(c1)C(=O)N(c1cccc3ncccc13)C2=O)c1ccc(Cl)cc1	.	.	.	.	.	.
COc1ccc(C2/C(=C(\O)c3ccc4c(c3)OCCO4)C(=O)C(=O)N2Cc2ccco2)c(OC)c1 (stereo unspecified)	.	.	.	.	122	.

From PubChem
